PubChem BioAssay (NCATS)
Results filed as inconclusive are left out. Active and inactive are the calls of the source. Unless noted, calls follow the shape of the dose curve; as a rule, active = well fitted curve in the direction sought with a large enough effect; inconclusive = small, poorly fitted or top-dose-only effect, or another doubt; inactive = no such curve, though single readings can be large; an effect the other way counts as inactive or inconclusive.

Columns and labels:
[1] = target: Glucocorticoid receptor (Homo sapiens) (UniProt P04150); experiment: qHTS assay for small molecule agonists of glucocorticoid receptor signaling (AID 588532; active = well fitted curve in the direction sought with a large enough effect in the signal ratio, with a control signal flat; the % refers to the signal ratio;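 also: 100% = dexamethasone at 0.1 µM and 0% = DMSO only wells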); conditions: HeLa MMTV-bla, beta-lactamase ratio, agonist, 18 h; activation: stronger effect = higher value, percent of dexamethasone control, DMSO zero
In short: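 Cells were plated and rested 3-5 h at 37 C, compounds were added in titration and incubated 18 h, then CCF4 substrate was loaded for 2 h at RT before reading blue/green fluorescence. EC50 came from Hill-equation fitting.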

[2] = target: Peroxisome proliferator-activated receptor delta (Homo sapiens) (UniProt Q03181); experiment: qHTS assay for small molecule agonists of peroxisome proliferator-activated receptor delta signaling (AID 588534; calls by dose curve;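 also: 0% = DMSO basal wells and 100% = positive control agonist at 10 µM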)
In short: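 Agonist-mode qHTS; reporter cells, 5 hrs 37 C pre-incubation; compound titration, 18 hrs 37 C; CCF4 dye, 2 hrs RT; fluorescence read. EC50/efficacy via Hill fit.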

[3] = qHTS assay for small molecule antagonists of peroxisome proliferator-activated receptor delta signaling (AID 588535; active = well fitted inhibition curve with a large enough effect in the signal ratio, with a control signal flat, not every such curve was filed as active; the % refers to the signal ratio;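 as to max response: cells co-treated with a PPAR-delta agonist as stimulator during compound exposure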); conditions: HEK293T PPARd-UAS-bla, beta-lactamase FRET ratio, 18 h; 460 nm channel
In short: (§1)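 Fluorescence from CCF4-loaded GeneBLAzer PPAR-delta-UAS-bla HEK293T cells (2 hrs RT loading) quantified reporter inhibition after an 18 hr, 37 C compound exposure across a titration.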

[4] = target: Peroxisome proliferator-activated receptor delta (Homo sapiens) (UniProt Q03181); experiment: as above
In short: as §1

[5] = target: Vitamin D3 receptor (Homo sapiens) (UniProt P11473); experiment: qHTS assay for small molecule agonists of vitamin D receptor signaling (AID 588543; calls by dose curve;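 also: 0% = DMSO basal and 100% = reference agonist control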)
In short: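 Reporter cells (HEK293T, VDR-UAS-bla) were seeded in medium with 2% charcoal-stripped serum and incubated 5 h, then compounds in concentration series were added for 16 h at 37 °C. Stimulation was scaled between DMSO basal and 50 nM 1α,25-dihydroxyvitamin D3.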

[6] = target: Thyroid hormone receptor beta (Homo sapiens) (UniProt P10828); experiment: qHTS assay for small molecule agonists of thyroid hormone receptor beta signaling (AID 588545; calls by dose curve)
In short: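 HEK 293 TR-UAS-bla; agonist mode; 18 hrs, 37 C; CCF4, ex 405/em 460 and 530 nm; norm. T3 10 nM = 100%, DMSO = 0%; Hill fit → EC50, efficacy.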

[7] = qHTS assay for small molecule antagonists of retinoid X receptor alpha signaling (AID 588546; active = well fitted inhibition curve with a large enough effect in the signal ratio, with a control signal flat, not every such curve was filed as active; the % refers to the signal ratio;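 also: cells stimulated with 9-cis-retinoic acid as agonist; % is scaled to controls: 0 for no effect and ±100 for the full control effect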); conditions: HEK293T RXRa-UAS-bla, beta-lactamase ratio, antagonist mode; measured here: W530 green channel, cytotoxicity proxy
In short: (§2)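 Beta-lactamase reporter inhibition, read as CCF4 fluorescence ratio (ex 405, em 460/530 nm) after 2 h at RT. HEK293T UAS-bla cells, 2500/well, were stimulated with 9-cis-RA at 500 or 100 nM final alongside test compound for 18 h at 37 C.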

[8] = target: Retinoic acid receptor RXR-alpha (Homo sapiens) (UniProt P19793); experiment: as above; conditions: HEK293T RXRa-UAS-bla, beta-lactamase ratio, antagonist mode
In short: as §2

[9] = target: Thyroid hormone receptor beta (Homo sapiens) (UniProt P10828); experiment: qHTS assay for small molecule antagonists of thyroid hormone receptor beta signaling (AID 588547; active = well fitted inhibition curve with a large enough effect in the signal ratio, with a control signal flat, not every such curve was filed as active; the % refers to the signal ratio;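 also: cells stimulated with 0.4 nM T3 agonist during compound exposure; series mostly up to about 77 µM; % is scaled to controls: 0 for no effect and ±100 for the full control effect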); conditions: TR-UAS-bla HEK293, beta-lactamase ratio, antagonist mode, 18 h
In short: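 TR-UAS-bla GripTite HEK293 cells in 2% charcoal/dextran FBS medium; compounds 0.59 nM to 92 uM with T3 at 0.4nM final, 18 h at 37 C. Beta-lactamase read by CCF4 fluorescence (460/530 nm); Hill fits gave IC50 and efficacy.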

[10] = qHTS assay for small molecule activators of the p53 signaling pathway (AID 651743; active = well fitted activation curve with a large enough effect in the signal ratio, not every such curve was filed as active; the % refers to the signal ratio; also: series mostly up to about 92 µM; % of control where 0% means no effect); conditions: HCT-116 p53RE-bla, beta-lactamase FRET ratio, 16 h; activation: stronger effect = higher value
In short: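 Following 16 hours of compound exposure at 37 C, HCT-116 cells bearing the p53RE-bla reporter were loaded with LiveBLAzer B/G FRET substrate for 2 hours at room temperature and fluorescence intensity was recorded.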

[11] = qHTS assay for environmental chemicals that activate the Aryl hydrocarbon Receptor (AhR) signaling pathway (AID 651777); conditions: 1A2-DRE human hepatoma cells, luciferase, 24 h; activation: stronger effect = higher value; also: % of control where 0% means no effect; nearly all actives have a fitted effect of over 15% in size
In short: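 Human hepatoma 1A2-DRE cells, stably carrying a dioxin response element and CYP1A2 promoter driving luciferase, were exposed to compounds for 24 hr at 37 C and 5% CO2. Luciferase signal was then read after 30 min One-Glo at room temperature.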

[12] = target: Peroxisome proliferator-activated receptor alpha (Homo sapiens) (UniProt Q07869); experiment: qHTS assay for small molecule agonists of the peroxisome proliferator-activated receptor alpha (PPARalpha) signaling pathway (AID 651778); conditions: PathHunter PPARalpha complementation, chemiluminescence, 6 h; max response: stronger effect = higher value; also: % of control where 0% means no effect
In short: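 Enzyme-fragment complementation assay in which ligand-bound PPARalpha translocates and forms an active enzyme that generates chemiluminescence. Cells were plated overnight, exposed to compound for 6 hr at 37 C, and then given detection reagent for 60 min at room temperature.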

[13] = qHTS assay for small molecule agonists of the antioxidant response element (ARE) signaling pathway measured by Nrf2-dependant transcriptional activity (AID 720636; active = well fitted curve in the direction sought with a large enough effect in the repeat runs; an effect the other way counts as inactive or inconclusive; also: % of control where 0% means no effect)
In short: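 ARE-luc HepG2 cells carrying an Nrf2-responsive luciferase reporter were plated in medium with 1% dialyzed FBS, left 6 hr at 37 C to attach, then exposed to compound for 16 hr. Luciferase luminescence was read after ONE-Glo addition.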

[14] = qHTS assay for small molecule agonists of the antioxidant response element (ARE) signaling pathway measured by Nrf2-dependant transcriptional activity - cell viability counter screen (AID 720653; active = well fitted curve in the direction sought with a large enough effect in the repeat runs; an effect the other way counts as inactive or inconclusive; also: % is scaled to controls: 0 for no effect and ±100 for the full control effect); conditions: ARE-bla HepG2 viability, CellTiter-Glo ATP luminescence, 16 h; max response: stronger effect = lower value
In short: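 ARE-bla HepG2 cells treated with compounds for 16 h at 37C; this counter screen measures viability as intracellular ATP by CellTiter-Glo luminescence after 30 min at room temperature.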

[15] = qHTS assay for cell viability of HEK293 cells (AID 743288); conditions: ATP luminescence (CellTiter-Glo), 18 h; max response: stronger effect = lower value; also: % is scaled to controls: 0 for no effect and ±100 for the full control effect; nearly all actives have a fitted effect of over 50% in size
In short: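 Viable-cell counts were inferred from luciferase-based ATP content in HEK293 cells seeded at 2,000/well, pre-incubated ≥5 h, then dosed with DMSO-solubilised compounds for 18 h at 37 C.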

[16] = qHTS assay for cell viability of the p53RE-bla HCT-116 cell line (AID 743292); also: % is scaled to controls: 0 for no effect and ±100 for the full control effect; nearly all actives have a fitted effect of over 55% in size
In short: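 CellSensor p53RE-bla HCT-116 cells, 4,000/well, preincubated 5 h at 37 C, then exposed to compounds in DMSO for 16 h at 37 C. Viability read as CellTiter-Glo luminescence (intracellular ATP) after 30 min at room temperature.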

Peroxisome proliferator-activated receptor delta (Homo sapiens), sequence (Q03181 whole entry, looked up): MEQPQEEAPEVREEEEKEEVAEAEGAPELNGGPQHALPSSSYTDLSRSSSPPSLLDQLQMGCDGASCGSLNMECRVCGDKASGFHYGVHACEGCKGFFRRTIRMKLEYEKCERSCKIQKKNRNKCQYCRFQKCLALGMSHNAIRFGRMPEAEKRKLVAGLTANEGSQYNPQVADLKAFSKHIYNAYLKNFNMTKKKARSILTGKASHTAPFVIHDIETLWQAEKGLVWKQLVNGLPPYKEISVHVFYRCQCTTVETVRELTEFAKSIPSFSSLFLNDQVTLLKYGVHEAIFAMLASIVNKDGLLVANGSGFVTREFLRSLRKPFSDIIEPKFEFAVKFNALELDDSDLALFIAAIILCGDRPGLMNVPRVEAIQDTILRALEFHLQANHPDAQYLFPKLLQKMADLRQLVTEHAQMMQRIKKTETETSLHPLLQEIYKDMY
Thyroid hormone receptor beta (Homo sapiens), sequence (P10828 whole entry, looked up): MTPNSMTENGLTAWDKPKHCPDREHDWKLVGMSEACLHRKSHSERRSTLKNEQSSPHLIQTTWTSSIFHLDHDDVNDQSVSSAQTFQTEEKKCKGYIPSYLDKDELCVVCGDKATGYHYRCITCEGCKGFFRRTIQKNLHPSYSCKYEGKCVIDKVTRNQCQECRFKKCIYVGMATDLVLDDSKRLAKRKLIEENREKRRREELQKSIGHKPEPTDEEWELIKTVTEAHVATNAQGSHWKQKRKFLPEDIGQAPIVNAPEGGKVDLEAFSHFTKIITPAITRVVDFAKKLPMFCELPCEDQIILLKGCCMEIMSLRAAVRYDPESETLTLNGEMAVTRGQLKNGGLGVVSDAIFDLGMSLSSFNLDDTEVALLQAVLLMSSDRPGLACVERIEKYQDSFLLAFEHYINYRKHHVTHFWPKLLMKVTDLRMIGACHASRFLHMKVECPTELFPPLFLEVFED
Peroxisome proliferator-activated receptor alpha (Homo sapiens), sequence (Q07869 whole entry, looked up, the tested form may be a part): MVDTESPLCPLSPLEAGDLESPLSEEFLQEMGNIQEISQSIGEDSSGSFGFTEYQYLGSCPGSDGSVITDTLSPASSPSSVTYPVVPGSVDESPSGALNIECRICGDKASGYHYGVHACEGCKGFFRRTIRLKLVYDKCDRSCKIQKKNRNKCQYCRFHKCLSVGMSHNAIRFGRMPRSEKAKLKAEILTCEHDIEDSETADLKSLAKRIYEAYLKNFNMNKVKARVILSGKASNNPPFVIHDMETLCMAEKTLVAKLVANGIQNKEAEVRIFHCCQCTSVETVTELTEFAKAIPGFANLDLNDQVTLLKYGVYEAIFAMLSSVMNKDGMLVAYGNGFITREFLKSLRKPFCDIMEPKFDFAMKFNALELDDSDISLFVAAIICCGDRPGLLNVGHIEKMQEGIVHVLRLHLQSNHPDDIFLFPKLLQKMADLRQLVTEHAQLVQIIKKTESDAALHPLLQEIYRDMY
Glucocorticoid receptor (Homo sapiens), sequence (P04150 whole entry, looked up): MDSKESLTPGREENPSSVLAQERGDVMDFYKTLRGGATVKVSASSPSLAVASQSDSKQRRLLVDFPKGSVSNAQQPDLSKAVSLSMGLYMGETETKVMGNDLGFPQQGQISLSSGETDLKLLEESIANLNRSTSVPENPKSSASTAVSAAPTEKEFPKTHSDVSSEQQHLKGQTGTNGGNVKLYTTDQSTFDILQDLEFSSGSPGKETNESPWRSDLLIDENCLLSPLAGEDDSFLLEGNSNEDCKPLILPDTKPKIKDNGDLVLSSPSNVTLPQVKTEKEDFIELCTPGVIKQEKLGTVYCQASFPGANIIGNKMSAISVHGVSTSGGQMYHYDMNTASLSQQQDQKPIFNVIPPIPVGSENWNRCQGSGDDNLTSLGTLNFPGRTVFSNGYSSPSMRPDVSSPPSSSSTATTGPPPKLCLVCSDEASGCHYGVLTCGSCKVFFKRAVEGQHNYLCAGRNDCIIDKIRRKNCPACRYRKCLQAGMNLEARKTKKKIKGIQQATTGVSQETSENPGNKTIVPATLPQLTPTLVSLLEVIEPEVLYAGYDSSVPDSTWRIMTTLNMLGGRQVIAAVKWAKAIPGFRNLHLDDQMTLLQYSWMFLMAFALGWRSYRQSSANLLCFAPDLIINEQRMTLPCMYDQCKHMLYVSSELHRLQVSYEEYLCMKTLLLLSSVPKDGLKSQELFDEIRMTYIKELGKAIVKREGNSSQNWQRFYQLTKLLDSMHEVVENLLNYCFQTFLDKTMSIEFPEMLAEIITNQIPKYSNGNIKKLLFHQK
Vitamin D3 receptor (Homo sapiens), sequence (P11473 whole entry, looked up): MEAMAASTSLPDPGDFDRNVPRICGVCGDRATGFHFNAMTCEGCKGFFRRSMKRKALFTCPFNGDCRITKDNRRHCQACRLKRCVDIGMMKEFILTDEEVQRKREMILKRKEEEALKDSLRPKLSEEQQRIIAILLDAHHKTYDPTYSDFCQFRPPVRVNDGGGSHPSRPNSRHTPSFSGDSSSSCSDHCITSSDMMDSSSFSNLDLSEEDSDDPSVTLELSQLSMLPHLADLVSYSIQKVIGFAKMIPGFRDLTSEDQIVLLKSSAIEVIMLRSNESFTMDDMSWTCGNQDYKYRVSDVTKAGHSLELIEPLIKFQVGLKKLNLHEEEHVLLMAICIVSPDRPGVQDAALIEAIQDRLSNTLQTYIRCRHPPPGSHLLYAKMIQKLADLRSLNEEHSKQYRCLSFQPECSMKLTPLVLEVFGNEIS
Retinoic acid receptor RXR-alpha (Homo sapiens), sequence (P19793 whole entry, looked up): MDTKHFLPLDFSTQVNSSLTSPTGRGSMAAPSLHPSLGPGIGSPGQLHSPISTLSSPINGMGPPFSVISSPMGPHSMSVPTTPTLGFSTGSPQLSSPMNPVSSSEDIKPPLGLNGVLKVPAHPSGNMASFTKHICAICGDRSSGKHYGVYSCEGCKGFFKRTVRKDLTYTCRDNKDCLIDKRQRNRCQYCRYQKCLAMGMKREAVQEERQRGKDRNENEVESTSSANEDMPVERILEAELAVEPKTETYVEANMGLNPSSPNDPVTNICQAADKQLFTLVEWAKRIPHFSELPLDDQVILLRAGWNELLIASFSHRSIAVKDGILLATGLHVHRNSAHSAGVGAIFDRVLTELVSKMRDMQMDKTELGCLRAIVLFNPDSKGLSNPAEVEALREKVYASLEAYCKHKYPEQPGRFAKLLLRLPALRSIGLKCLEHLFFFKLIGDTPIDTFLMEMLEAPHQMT

OC(c1ccc(Cl)cc1)(c1cncnc1)c1ccccc1Cl (stereo unspecified)
8.06%: max response [7]
31.8%: max response [3]
inactive: activation [1] -10.1% | outcome [2] | Potency [4] | outcome [5] | Potency [6] | max response [8] -39.6% | activity change % (negative = inhibition) [9] 5.6% | activation [10] -2.63% | activation [11] 2.31% | max response [12] -4.62% | Potency [13] | max response [14] -4.24% | max response [15] -17.1% | Potency [16]
